# An excerpt weighted towards active compounds, which were near 21% of everything screened.
# Pf growth 96h = P. falciparum growth inhibition at 96 hour, primary screen for plastid delayed-death inhibitors; P. falciparum luciferase reporter growth, 96 h; hit rate 6.9% among 320,000; Potency, µM (top dose mostly 28.7 µM), inactives show at the top dose activity change, negative = inhibition, most hits filed as inhibitors; AID 504834; further: potency means the concentration at half of the fitted maximal effect; on the % scale 0 is the no-effect control and ±100 the full control effect
#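 P. falciparum expressing integrated firefly luciferase grown in erythrocytes (2% hematocrit, 0.05% parasitemia final) with compounds for 96 hours at 37 C, 5% CO2. Growth inhibition read as loss of luminescence after adding luciferase detection reagent.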
# Shiga toxin inh = Shiga toxin inhibition; Vero cells, Shiga toxin protein synthesis inhibition reporter; inhibition, % at 38.7 µM; hit rate 9.2% among 290,000; AID 2315; in the data active means inhibition mostly above about 28%, no sharp cut-off; inactive means mostly below about 43%; further: 0% is about no effect
# NS1 function inh = influenza NS1 inhibition | Potency, µM (titrated, usually from 46.1 µM), for the others: at the highest dose activity, positive = more growth | hit rate 0.4% among 270,000 | AID 2326; calls by dose curve; further: potency means the concentration at half of the fitted maximal effect; actives are rising curves; nearly all actives have a fitted effect of over 50% in size
#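 Growth recovery, yeast-based: influenza A NS1 expressed in S. cerevisiae causes slow growth, and suppressors are detected by OD600. The parent strain without NS1 is used as positive control.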
# Sm TGR inh = blocks Schistosoma mansoni thioredoxin glutathione reductase | Q962Y6 | purified TGR, DTNB reduction, TNB absorbance 405 nm | Potency, µM (highest dose often 114 µM), for the others: at the highest dose activity change, negative = inhibition, most hits filed as inhibitors | hit rate 3% among 360,000; further: potency means the concentration at half of the fitted maximal effect; on the % scale 0 is the no-effect control and ±100 the full control effect; nearly all actives have a fitted effect of over 60% in size
#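 TGR 20 nM + NADPH 100 uM (dispensed conc.), cpd preinc 15 min RT; start with NADPH (500 uM addition) then DTNB (15 mM addition). Kinetic TNB absorbance, 405 nm filter. Four-parameter Hill fit across titration.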
# Pf growth 48h = inhibits P. falciparum growth in the first generation, 48 h; P. falciparum luciferase growth in erythrocytes, 48 h; Potency, µM (highest dose often 28.7 µM), for the others: at the top dose activity change, negative = inhibition, hits mostly inhibitors; hit rate 5.9% among 310,000; further: potency means the concentration at half of the fitted maximal effect; on the % scale 0 is the no-effect control and ±100 the full control effect
#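 Luciferase-expressing P. falciparum in infected erythrocytes (2% hematocrit, 0.1% parasitemia final) in RPMI 1640/0.5% Albumax were exposed to compound for 48 hours at 37 C, 5% CO2; growth read as luminescence.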
# CHX counter = affects cycloheximide protein synthesis inhibition readout, counter-screen; cell reporter, cycloheximide protein synthesis inhibition counterscreen; max response, %; hit rate 12% among 300,000; AID 2314; in the data active means max response mostly above about 13%, no sharp cut-off; inactive means mostly below about 14%; further: read at 38.3 µM for the half of the compounds with a filed dose; 0% is about no effect
# The depositor's hits bear a star; ? = inconclusive; . = no result given; [ ] = remark or other dose. Unless noted, the call rests on the fitted dose curve; in most records, active means well fitted curve in the direction sought with a large enough effect; inconclusive means small, poorly fitted or top-dose-only effect, or another doubt; inactive means no such curve, though single readings can be large; an effect the other way counts as inactive or inconclusive.
SMILES,Pf growth 96h,Shiga toxin inh,NS1 function inh,Sm TGR inh,Pf growth 48h,CHX counter
O=c1oc2ccccc2c(N2CCCCC2)c1CN1CCCCC1,214%,2,-20%,18µM*,?,-3
COc1cc(O)c(C(CCN2CCCC(C)C2)c2ccc3c(c2)OCO3)c(OC)c1 (stereo unspecified),0.59µM*,-5,-9%,-13%,0.66µM*,-9
O=C(CSc1nncc2ccccc12)N1CCCCC1,-34%,40,.,0%,7%,45*
CCOc1cccc(-c2c(C(=O)N/N=C/c3ccc(C)s3)nnn2-c2nonc2N)c1,15µM*,10,18%,-8%,?,-3
O=C(NCc1cccs1)c1ccc(CSc2nc3ccncc3n2Cc2ccccc2F)cc1,.,.,.,4%,.,.
Cn1cccc1/C=N/NC(=O)c1ccncc1,28%,-7,0%,1%,7%,3
CCNc1ccccc(-c2ccc3ccccc3n2)c1=O,306%,134*,-2%,-36%,215%,41*
COc1ccccc1C(=O)NNC(=O)c1ccc(Cl)cc1,43%,21,-4%,4%,51%,17*
CCN(C(=O)NCc1noc2ccccc12)c1cc(C)ccc1C,.,.,.,1%,.,.
O=C1c2ccccc2C(=O)N1Cc1nc2ccccc2o1,-27%,18,-7%,3%,7%,-1
CCOC(=O)c1ccc(NC(=O)CSc2nnc(Cc3cccs3)n2C)cc1,8.3µM*,-3,-34%,-3%,?,-1
CCc1ccc(OCC(=O)N/N=C(\C)c2ccc(OC(F)F)cc2)cc1,2%,31,-1%,-12%,18%,-1
COc1ccc(CNC(=O)C2=C(C)C(=O)OC23CCCCC3)cc1,.,.,.,-9%,.,.
COc1ccc(CNC(=O)C2CCN(S(=O)(=O)c3ccc4c(c3)CC(C)N4C(C)=O)CC2)cc1 (stereo unspecified),12µM*,14,-7%,-9%,?,3
NNC(=S)NCc1ccco1,?,20,-2%,-1%,1%,-1
Cc1[nH]n(-c2ccccc2)c(=O)c1N=Nc1nccs1,?,26,-149%,0%,.,14*
CCOC(CN1CCN(CC(C)C(=O)c2ccccc2)CC1)c1ccccc1 (stereo unspecified),?,.,.,.,-7%,.
O=C(CSc1nnc(C2COc3ccccc3O2)o1)Nc1nccs1 (stereo unspecified),1.3µM*,27,14%,-6%,1%,6
CCCc1nnc(NC(=O)c2cc(=O)c3cc(Cl)ccc3o2)s1,.,.,.,1%,.,.
O=C(O)c1cc(NN=C2CCN(Cc3ccccc3)CC2)ccc1Cl,?,12,-1%,?,-6%,1
COc1ccc(/C(N)=N/OC(=O)c2ccc(C)c([N+](=O)[O-])c2)cc1OC,.,-1,-7%,-14%,.,-3
Cc1noc(C)c1S(=O)(=O)Nc1c(C)n(C)n(-c2ccccc2)c1=O,102%,-5,-2%,-1%,23%,0
CCC1(C)N([O-])C(C)=C(c2ccccc2)[N+]1=O (stereo unspecified),0.093µM*,8,-2%,0%,.,2
Cc1nn(-c2ccc(Br)cc2)c(=O)c2ccccc12,200%,125*,-3%,10%,105%,70*
CC(C)c1nnc(NC(=O)c2cccs2)s1,220%,70*,-38%,3%,218%,58*
SMILES,Pf growth 96h,Shiga toxin inh,NS1 function inh,Sm TGR inh,Pf growth 48h,CHX counter
Cc1ccc(N(CCC#N)C(=O)CCl)cc1C,?,8,-11%,18µM*,9.3µM*,9
Cc1ccc(NC2c3ccccc3C(=O)N2c2cccnc2)cc1 (stereo unspecified),?,1,-1%,10%,-12%,1
COc1ccc(C(=O)Nc2nc3c(s2)Cc2cc(OC)ccc2-3)cc1,?,32,6%,-2%,5.9µM*,11
CC1Oc2ccccc2N(CC(=O)N2CCc3ccccc32)C1=O (stereo unspecified),-17%,-8,-5%,-6%,-3%,-3
COc1cccc(F)c1C(=O)NC(=O)Nc1ccc2nc(C)oc2c1,2.1µM*,7,-2%,32µM*,2.1µM*,6
O=C(NC1CCCCCC1)c1ccc(CN2CCOCC2)cc1,10µM*,96*,-12%,8%,54%,41*
CCN(CC(=O)Nc1ccc2c(c1)OCCO2)S(=O)(=O)c1ccccc1,-6%,37*,-5%,-21%,41%,24*
COc1ccc(Cn2ccc3nc(C)c(C(=O)Nc4ccc(OC)cc4)cc3c2=O)cc1,.,.,.,1%,.,.
COc1ccc(C(=O)NCCSc2ccccc2)cc1,?,21*,-1%,-2%,188%,46*
COC(=O)CSc1nc2sc3c(c2c(=O)n1-c1ccc(OC)cc1)CCN(C)C3,5.2µM*,-14,2%,4%,6.6µM*,-2
CCC1=Nc2cc(C(=O)NCCCN3CCN(C)CC3)ccc2Sc2ccccc21,22%,-4,8%,-2%,?,1
Cn1c(=O)c2c(nc(N3CCC(C(N)=O)CC3)n2CCSc2nc3ccccc3s2)n(C)c1=O,3%,-14,-2%,0%,2.9µM*,13
O=[N+]([O-])c1ccc(-c2nc(NCc3cccnc3)c3ccccc3n2)cc1,15µM*,53*,0%,2%,1%,23*
O=C(NCCc1ccc(Cl)cc1)c1cc(-c2ccccc2)n[nH]1,.,.,.,-1%,.,.
CC1CCCC(C)N1C(=O)CSc1nnc(CSc2ncccn2)n1C (stereo unspecified),10µM*,12,-5%,5%,-6%,-4
COc1ccc(/C=C/C(=O)c2ccc([N+](=O)[O-])o2)cc1OC,?,.,.,6.3µM*,12µM*,.
CC(=O)c1ccc(C#CC(C)(C)O)s1,19%,0,10%,0%,19%,13
Cc1ccc(-c2cc(-c3ccccc3C)[nH]n2)c(O)c1,-98%,42*,5%,6%,-24%,40*
O=C(NC1(O)C(=O)c2ccccc2C1=O)c1ccccc1,-20%,-3,5%,-13%,-6%,-2
Cc1ccc(C)c(N2CCN(C(=O)c3ccc(CS(=O)(=O)c4ccccc4C)o3)CC2)c1,?,-9,8%,25µM*,?,-1
O=C(CNC(c1ccccc1)c1ccccc1)Nc1ccccc1-c1ccccc1,13µM*,-8,-6%,7%,12µM*,-3
O=C(NCc1ccco1)c1c2c(nc3ccccc13)CCC2,31%,50,-8%,40µM*,-21%,3
